Most compounds without a hit are left out; they make up all but 1.3% or so of the library.
HIF activator = HIF pathway transcriptional activation | U2OS HRE-luciferase reporter, luminescence; normalized: DMSO 0%, desferrioxamine 100% | activation, % at 7.5 µM (by protocol) | 300,000 compounds, 0.32% hits;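 active = mean activation of at least 10% of the iron chelator positive control signal, with at least half of replicates also reaching 10%; inconclusive = mean and replicate majority disagree about reaching 10%; inactive = mean and most replicates under 10%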
AI-2 QS modul = Vibrio harveyi AI-2 quorum sensing modulation; Vibrio harveyi JMH597 AI-2 luminescence/OD600 ratio, 9 h; active compounds read low; strain lacks LuxN and CqsS sensors; 0 = neutral-control median; 300,000 compounds, 0.4% hits; activity change, % at 7.5 µM; in the data active = activity change below about -75%, passing the limit was not always enough; inconclusive = no clear call, values can overlap the other calls;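 note: luminescence divided by OD600 gain over 9 h not by final OD600 alone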
Rce1 inh = yeast Ras-converting enzyme inhibition | 290,000 compounds, 0.27% hits | AID 2563 | calls only | yeast membranes, quenched prenylated peptide cleavage fluorescence | Q03530;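 active = fall in fluorescence gain of 50% or more versus controls, with final raw signal at or below 3038400; inconclusive = same 50% fall but final raw signal above 3038400; inactive = fall in fluorescence gain under 50%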;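 note: plate controls were neutral control wells for no effect and wells lacking membranes for full effect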
Target sequence (Q03530 whole entry, looked up): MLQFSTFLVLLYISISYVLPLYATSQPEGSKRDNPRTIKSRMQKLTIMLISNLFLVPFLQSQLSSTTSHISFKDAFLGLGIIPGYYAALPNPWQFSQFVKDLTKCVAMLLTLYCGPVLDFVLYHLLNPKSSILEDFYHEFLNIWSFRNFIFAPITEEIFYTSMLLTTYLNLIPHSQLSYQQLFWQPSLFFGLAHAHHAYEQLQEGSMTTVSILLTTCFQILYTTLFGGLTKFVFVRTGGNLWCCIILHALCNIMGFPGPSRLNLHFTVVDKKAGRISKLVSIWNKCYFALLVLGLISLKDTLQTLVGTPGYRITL
Statin myotox sup = suppressors of simvastatin-induced myotoxicity in C2C12 myotubes | rescue of ATP level, % at 7.49 µM | ATP luminescence, 48 h; scaled: DMSO 0, geranylgeraniol control 100 | AID 602340 | 330,000 compounds, 0.78% hits;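 active = mean ATP rescue above about 67%, or every replicate alone reaching that limit, limit read from the data, passing the limit was not always enough; inconclusive = no clear call, values can overlap the other calls; inactive = mean under the limit and some replicate under it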;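 note: myotubes were challenged with 10 µM simvastatin during compound exposure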
PGC1a acetyl inh = PGC1a acetylation modulation, inhibitor mode. 350,000 compounds, 0.17% hits. U2OS PGC1a acetylation, AlphaScreen anti-acetyl-lysine; with virally co-expressed GCN5 acetyltransferase. inhibition, % at 15.6 µM;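 active = every replicate shows inhibition of at least 40%; inconclusive = mean inhibition at least 40% but some replicate below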;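 note: 0% = neutral control wells and 100% = positive control wells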
* = called active by the depositor; i = inactive; ? = inconclusive; · = no result shown; + = active, no number.

SMILES	HIF activator	AI-2 QS modul	Rce1 inh	Statin myotox sup	PGC1a acetyl inh
COc1ccc(-n2nc3cc(N)c(Br)cc3n2)cc1	0	4	i	12	2
CN(CC(=O)Nc1ccc(Cl)c(C(F)(F)F)c1)C(=O)C1(c2ccccc2)CC1	0	1	i	-35	3
COc1cc2oc3ccccc3c2cc1N(CC(=O)N1CCCCC1)S(=O)(=O)c1ccc(C)cc1	0	31	i	106*	-18
O=C(N[C@@H]1CC[C@H](CCNC(=O)C2CCOCC2)O[C@H]1CO)c1ccccn1	·	·	·	2	8
COc1ccc2c3c(n(C)c2c1)[C@H](CO)N(C(=O)c1cccc(F)c1)CC31CN(CC2CC2)C1	·	·	·	·	-11
COc1cnc(N(C)C)nc1Sc1ccc(Cl)cc1	1	8	i	104*	-9
CC(c1nc2ccccc2c(=O)[nH]1)N1CCOCC1 (configuration not stated)	0	8	i	0	4
COc1cc(C(=O)N/N=C(\c2ccccc2)c2ccccn2)cc(OC)c1OC	64*	2	i	·	·
CCOc1ccc(N2CC(C(=O)Nc3ccc(S(=O)(=O)NCC4CCCO4)cc3)CC2=O)cc1 (configuration not stated)	1	·	·	24	56*
COc1cc(/C=C/C(=O)OCC(=O)Nc2cc(S(=O)(=O)N3CCOCC3)ccc2Cl)cc(OC)c1OC	·	·	·	109*	7
C[C@H]1CN([C@@H](C)CO)C(=O)c2cc(/C=C/c3ccccc3)cnc2O[C@H]1CN(C)C(=O)c1ccccc1	·	·	·	13	6
COCC(=O)Nc1ccc2c(c1)OC[C@H](C)N(Cc1cccnc1)C[C@@H](C)[C@H](OC)CN(C)C2=O	·	·	·	1	4
CCn1nc(C(=O)OCC(=O)NC(C)C)c2ccccc2c1=O	38*	10	i	·	-4
COC(=O)/C(C#N)=C/c1c(N2CCN(Cc3ccc4c(c3)OCO4)CC2)nc2c(C)cccn2c1=O	410*	17	i	·	·
COc1ccc(C2NC(C(=O)O)Cc3c2[nH]c2ccccc32)cc1OC (configuration not stated)	0	14	i	116*	14
C[C@@H]1CN([C@H](C)CO)C(=O)Cc2cc(NC(=O)C3CCCCC3)ccc2O[C@H]1CN(C)Cc1ccc(-c2ccccc2)cc1	·	·	·	99*	-6
C=CCn1c(=O)/c(=C\c2ccsc2)s/c1=C(/C#N)C(=O)NCCN1CCOCC1	0	13	i	112*	-2
CCC(C)NC(=O)CSC1=Nc2ccccc2C2=NC(CC(=O)NCc3ccc(F)cc3)C(=O)N12 (configuration not stated)	0	14	+	-9	18
COc1ccc(C2C3=C(CC(c4ccco4)CC3=O)Nc3ccccc3N2C(C)=O)cc1 (configuration not stated)	0	24	i	·	11
O=C(Nc1ccc(Cl)c(Cl)c1)O/N=C/c1ccncc1	0	-88*	i	·	·
COc1ccc(-c2cc3ccc(OCc4nn[nH]n4)cc3oc2=O)cc1OC	0	9	+	9	8
O=C(Nc1ccccc1F)N[C@@H]1CC[C@H](CC(=O)N2CCCCC2)O[C@@H]1CO	·	·	·	3	2
C[C@H]1CN([C@@H](C)CO)C(=O)c2cccc(NS(=O)(=O)c3cccs3)c2O[C@@H]1CN(C)C(=O)Nc1ccc(C(F)(F)F)cc1	·	·	·	86*	-4
Cc1cc(=O)[nH]c(SCC(=O)Nc2c(C)n(C)n(-c3ccccc3)c2=O)n1	·	·	·	-16	-1
O=C(N/N=C/c1cc([N+](=O)[O-])ccc1O)c1ccncc1	2	-91*	i	6	3
SMILES	HIF activator	AI-2 QS modul	Rce1 inh	Statin myotox sup	PGC1a acetyl inh
CCOc1ccc2[nH]c(=O)c(CN(CCN3CCOCC3)Cc3nnnn3C(C)(C)CC)cc2c1	0	12	+	5	0
COc1ccccc1NC(=O)N1CC(=O)N2[C@H](CO)[C@H](c3ccc(C#Cc4ccccc4)cc3)[C@@H]2C1	·	·	·	·	-2
Cc1ccc(CCC(=O)Nc2ccc(N(C)C)cc2)o1	0	·	·	-13	·
Cc1cccc(/C=N/NC(=O)c2ccc3c(c2)OCCO3)c1O	28*	9	i	-85	·
O=C(Nc1ccc(Cl)cc1)Nc1cccc(C(=O)O)c1	-3	32	i	·	9
Cc1oc2c(c1C(=O)O)C(=O)c1ccccc1C2=O	1	-83*	i	-24	2
CN1CCN(c2ccc(NC(=O)c3cccc(OCc4ccccc4)c3)cc2)CC1	1	8	i	-17	-3
O=C(NCc1nc2ccccc2[nH]1)c1ccccc1F	1	8	i	-6	-2
C[C@H](CO)N1C[C@H](C)[C@@H](CN(C)S(=O)(=O)c2ccc(F)cc2)Oc2ccc(NC(=O)C3CC3)cc2CC1=O	·	·	·	9	4
Oc1cccc(/C=N/NC(=S)Nc2cccnc2)c1O	14*	-84*	i	·	·
C[C@@H]1CN([C@H](C)CO)C(=O)Cc2cc(NS(=O)(=O)c3ccc(F)cc3)ccc2O[C@@H]1CN(C)Cc1ccc(Cl)c(Cl)c1	·	·	·	?	3
O=C(C[C@H]1C[C@H]2c3cc(NC(=O)Cc4ccncc4)ccc3O[C@H]2[C@H](CO)O1)NCc1cccnc1	·	·	·	-2	-12
CCOC(=O)C1=C(C)N(CCCCCC(=O)O)C(=O)NC1c1ccccc1Cl (configuration not stated)	-1	41	i	105*	6
Cc1ccc(Nc2cc(=O)[nH]c(=O)[nH]2)c(C)c1	0	30	i	121*	5
Cc1onc(-c2ccccc2)c1C(=O)Nc1ccc(S(=O)(=O)N2CCCCC2)cc1	·	52	i	18	-10
COc1ccccc1NC(=O)NC1(C(=O)N2CCCCCC2)CCCCC1	0	5	i	106*	-7
C/C=C/c1ccc([C@H]2[C@@H](CO)N(Cc3ccccn3)[C@@H]2CNC(C)=O)cc1	·	·	·	-4	5
C[C@@H]1CN([C@@H](C)CO)S(=O)(=O)c2ccc(C#CC3CC3)cc2O[C@@H]1CN(C)Cc1ccncc1	·	·	·	-6	-13
O=C(Nc1ccc2c(c1)CCC2)c1ccccc1Br	1	15	+	·	4
CO[C@@H](CCO)[C@@H](O)c1ccc(O)c(F)c1	·	·	·	·	-3
Cc1cccc(Nc2cc(=O)[nH]c(=O)[nH]2)c1C	0	7	i	·	·
Cc1ccc(S(=O)(=O)Nc2cccc3c2O[C@H](CN(C)C(=O)Nc2cccc4ccccc24)[C@@H](C)CN([C@H](C)CO)C3=O)cc1	·	·	·	13	-23
